Rows were chosen to be rich in hits. Some 4.2% of all compounds tested hit in one or more screens of this group.
Wnt act = Wnt/beta-catenin pathway activators, primary screen, cell-based, plate reader, single point; activation, % at 9.35 µM; AID 743398, 2014; Wnt/beta-catenin reporter cell assay, activator; 300,000 tested, 1.2% active; in the data active means activation above about 30%, passing the limit was not always enough
AHR act = AHR activators, primary screen, cell-based, luminescence, luciferase reporter, human | Aryl hydrocarbon receptor (Homo sapiens), P35869 | AHR-responsive luciferase reporter cells | activation, % at 5 µM | 320,000 tested, 2.5% active | AID 2796, 2010; in the data active means activation above about 47%
Target sequence (P35869 whole entry, looked up): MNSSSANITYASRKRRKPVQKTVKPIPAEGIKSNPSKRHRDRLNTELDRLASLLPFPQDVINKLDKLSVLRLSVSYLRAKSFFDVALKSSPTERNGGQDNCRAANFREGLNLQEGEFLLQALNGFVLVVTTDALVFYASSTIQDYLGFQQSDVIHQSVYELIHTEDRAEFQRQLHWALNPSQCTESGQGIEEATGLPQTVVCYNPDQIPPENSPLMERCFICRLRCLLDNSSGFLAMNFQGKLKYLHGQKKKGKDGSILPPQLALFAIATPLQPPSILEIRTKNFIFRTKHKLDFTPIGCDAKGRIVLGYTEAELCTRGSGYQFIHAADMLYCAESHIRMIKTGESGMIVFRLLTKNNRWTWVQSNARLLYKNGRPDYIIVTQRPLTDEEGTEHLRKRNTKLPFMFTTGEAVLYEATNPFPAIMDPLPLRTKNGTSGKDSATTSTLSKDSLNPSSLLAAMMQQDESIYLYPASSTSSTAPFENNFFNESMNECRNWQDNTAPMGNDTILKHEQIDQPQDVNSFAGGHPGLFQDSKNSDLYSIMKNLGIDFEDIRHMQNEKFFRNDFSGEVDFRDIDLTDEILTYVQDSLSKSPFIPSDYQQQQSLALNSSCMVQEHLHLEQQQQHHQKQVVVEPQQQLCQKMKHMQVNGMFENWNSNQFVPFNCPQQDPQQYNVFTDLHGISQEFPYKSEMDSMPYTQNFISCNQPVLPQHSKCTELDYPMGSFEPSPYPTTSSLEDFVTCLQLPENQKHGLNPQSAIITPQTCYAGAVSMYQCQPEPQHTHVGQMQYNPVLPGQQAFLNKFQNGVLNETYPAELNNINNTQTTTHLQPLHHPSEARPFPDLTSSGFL
FXN GAA850 act = FXN promoter activators, primary screen, cell-based, luciferase luminescence, HEK293 lucGAA850 | HEK293 lucGAA850 FXN promoter luciferase reporter, 24 h; percent of 10 µM SAHA response | activation, % at 6 µM | 360,000 tested, 0.56% active | AID 540364, 2011;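 active means activation above the average of all compounds screened plus 3 SD, cutoff fixed separately per campaign, cut at about 7.5% in these data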
MITF TRPM1 HTS = activators of MITF-driven TRPM1 promoter reporter, primary screen, cell-based, SK-MEL-5, luciferase, single point; 300,000 tested, 0.75% active; SK-MEL-5 TRPM1-promoter luciferase, 24 h; % of positive control, neutral wells = 0; AID 588334, 2011; activation, % at 12.5 µM;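 active means mean activation of at least 80% with every replicate also reaching 80%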
esBAF inh = Bmi1 luciferase reporter increase in mESCs, primary screen, esBAF inhibitor project, mouse ES cells, Bmi1 luciferase knock-in, single point. 350,000 tested, 2% active. AID 602393, 2012. 24 h; 100% = twice the neutral-well signal. reporter increase, % at 12.5 µM; in the data active means activation above about 40%;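 further: a rise in the Bmi1 reporter signal indicates esBAF inhibition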
Hits are given with their value; – = inactive; · = no result given.

SMILES | Wnt act | AHR act | FXN GAA850 act | MITF TRPM1 HTS | esBAF inh
COc1ccc(C2CC(c3ccc(Br)cc3)=NN2C(=S)Nc2ccccc2)cc1 (stereo not drawn) | – | – | – | – | 45
Cc1ccc2cc(/C=C/C(=O)c3ccco3)c(Cl)nc2c1 | 60 | – | – | · | ·
CCOC(=O)C1=C(COC(=O)c2cccc(Br)c2)NC(=O)NC1C (stereo not drawn) | – | – | – | – | –
N#Cc1ccc(Nc2nc(-c3ccc(O)cc3O)cs2)cc1C(F)(F)F | · | – | – | – | –
Clc1cccc(-c2nc3ccc(Br)cn3c2Cc2ccsc2)c1 | – | · | · | · | 43.0
C[C@@H]1CN([C@@H](C)CO)C(=O)c2cc(-c3ccc(F)cc3)cnc2O[C@H]1CN(C)C(=O)C1CCC1 | · | · | · | · | –
COc1ccc(-c2[nH]ncc2CNC(C)CCn2cccn2)cc1F (stereo not drawn) | – | – | – | – | –
O=C(N/N=C\c1cn(-c2ccccc2)nc1-c1ccccc1)c1ccc2c(c1)OCO2 | – | – | – | – | 44
Cc1noc(C)c1NC(=O)N(C)C[C@H]1Oc2ccc(NC(=O)Nc3cccc4ccccc34)cc2C(=O)N([C@@H](C)CO)C[C@@H]1C | · | · | · | · | –
COc1ccc(NC(=O)c2sc3nc(C)cc(C)c3c2N)c(OC)c1 | – | – | – | · | ·
CCn1c(=N)n(CC(=O)c2ccc(OC)cc2)c2ccccc21 | · | 66 | – | – | –
COc1ccc(C#Cc2c(-c3ccsc3)oc3ccc(N4CCOCC4)cc23)cc1 | – | 70 | – | – | –
CCOC(=O)Nc1nnc(-c2ccc(OC)cc2)s1 | · | – | – | – | 79
Cc1ccsc1/C=N/Nc1ncc(Cl)cc1Cl | – | – | – | · | 55
COc1ccc(NC(=O)N(C)C[C@H]2Oc3c(NC(=O)c4ccncc4)cccc3C(=O)N([C@@H](C)CO)C[C@@H]2C)cc1 | · | · | · | · | –
CCCONC(=O)Nc1ccccc1[N+](=O)[O-] | · | 53.3 | – | – | ·
N#CC1=C(N)SC(N)=C(C#N)C1c1ccnc2ccccc12 | · | – | – | – | ·
CCc1nnc(N/N=C/c2cc(Br)c(O)cc2O)n1N | – | – | – | – | –
CCN(CC)S(=O)(=O)c1cccc(NC(=O)COC(=O)c2cncc(Br)c2)c1 | – | – | – | – | ·
Nc1ccc2c(c1Cl)C(=O)c1ccc(N)c(Cl)c1C2=O | – | · | 8.4 | – | –
CCC(C)Sc1nc2c(cnn2-c2ccccc2)c(=O)[nH]1 (stereo not drawn) | – | 66 | – | – | –
O=C(NCCc1ccccc1)c1cccnc1 | 34 | – | – | – | –
CC(C)CC#Cc1cnc2c(c1)C(=O)N([C@H](C)CO)C[C@H](C)[C@@H](CN(C)S(=O)(=O)c1cccs1)O2 | · | · | · | · | –
C[C@@H]1CCCCO[C@H](CN(C)C(=O)Cc2ccccc2)[C@H](C)CN([C@H](C)CO)C(=O)c2cc(NC(=O)c3ccncc3)ccc2O1 | · | · | · | · | –
O=C(NCC[C@H]1CC[C@@H](NC(=O)c2ccccc2F)[C@H](CO)O1)c1cnccn1 | · | · | · | · | –
SMILES | Wnt act | AHR act | FXN GAA850 act | MITF TRPM1 HTS | esBAF inh
O=C(N/N=C\c1ccc(Cl)s1)c1cccs1 | · | – | – | – | 72.3
COc1cc(/C=N/NC(=O)c2cc(-c3ccc4c(c3)OCO4)n[nH]2)ccc1O | – | 128 | – | – | ·
O=C1CSC(=S)N1N=Cc1cccc(OCc2ccccc2)c1 | – | · | – | · | –
COCCCNC(=O)Cc1ccc(S(=O)(=O)N2CCOCC2)s1 | 55 | – | – | – | –
CC(=O)c1ccc(NC(=O)CN2CCCC2)cc1 | – | – | – | · | 50
C=CCc1c(C)nc(-c2ccccc2)nc1Nc1ccc(O)cc1 | – | – | – | – | –
O=C(O)c1cccc(Cn2c(Cl)c(/C=N/NC(=O)c3ccc(O)cc3)sc2=O)c1 | – | – | – | – | –
CN1C(=S)SC(N(O)C(=O)Nc2cccc3ccccc23)C1(C)C (stereo not drawn) | · | 75 | – | – | ·
Cc1cc(Nc2ccc(Cl)cc2)nc(N)n1 | · | – | – | – | –
CNC[C@@H]1Oc2c(NC(=O)NC(C)C)cccc2C(=O)N([C@H](C)CO)C[C@@H]1C | · | · | · | · | –
CC(C)CN(C(=O)CCNC(=O)c1ccccc1Cl)C1CCS(=O)(=O)C1 (stereo not drawn) | 32.4 | – | – | – | –
COc1ccc(C)cc1NC(=O)n1ncc2cc(Cl)ccc21 | – | 56 | – | – | –

Screening results as filed in PubChem.
